Reference: PubChem BioAssay AID1159580 (chemical genetic matrix, 2015)
Out of some 5,500 compounds screened, about 2,000 (36%) were called active. Inconclusive results (about 18%) are left out. No stated cut-off is given here; in the data, active means normalized growth mostly below about 0.91 (no sharp cut-off); inconclusive means no clear call, values can overlap the other calls; inactive means mostly above about 0.92. This is one part of the list.

Test: chemical genetic growth profiling, strain panel (AID 1159580);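 further: tested at 20 µM; growth read once vehicle control cultures reached saturation at 30 °C; 1 = growth at the plate median or of vehicle wells; lower values mean less growth of the strain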
Conditions: S. cerevisiae deletion strains, growth OD

Measured: normalized growth

CC(=O)/C(C#N)=N\Nc1ccc(F)cc1
inactive: locus YDR052C, strain DBF4, active compounds read low 0.957 | locus YDR226W, strain ADK1, active compounds read low 0.978
active: locus YAR019C, strain CDC15, active compounds read low 0.429 | locus YBL105C, strain PKC1, active compounds read low 0.519 | locus YBR135W, strain CKS1, active compounds read low 0.782 | locus YBR136W, strain MEC1, active compounds read low 0.583 | locus YBR160W, strain CDC28, active compounds read low 0.723 | locus YDL017W, strain CDC7, active compounds read low 0.584 | locus YDL028C, strain MPS1, active compounds read low 0.728 | locus YDL101C, strain DUN1, active compounds read low 0.201 | locus YDL214C, strain PRR2, active compounds read low 0.118 | locus YDR054C, strain cdc34, active compounds read low 0.525 | locus YDR477W, strain SNF1, active compounds read low 0.127 | locus YER123W, strain YCK3, active compounds read low 0.115 | locus YER133W, strain GLC7, active compounds read low 0.17 | locus YFL009W, strain cdc4, active compounds read low 0.631 | locus YFL029C, strain CAK1, active compounds read low 0.468 | locus YFR003C, strain YPI1, active compounds read low 0.633 | locus YFR019W, strain FAB1, active compounds read low 0.115 | locus YFR028C, strain CDC14, active compounds read low 0.699 | locus YGR040W, strain KSS1, active compounds read low 0.137 | locus YGR052W, strain FMP48, active compounds read low 0.185 | locus YGR092W, strain DBF2, active compounds read low 0.102 | locus YHR030C, strain SLT2, active compounds read low 0.108 | locus YHR079C, strain IRE1, active compounds read low 0.138 | locus YHR082C, strain KSP1, active compounds read low 0.171 | locus YHR205W, strain SCH9, active compounds read low 0.102 | locus YIL147C, strain SLN1, active compounds read low 0.585 | locus YJL095W, strain BCK1, active compounds read low 0.12 | locus YJL128C, strain PBS2, active compounds read low 0.316 | locus YJL157C, strain FAR1, active compounds read low 0.102 | locus YJR066W, strain TOR1 (second series), active compounds read low 0.107 | locus YJR066W, strain TOR1, active compounds read low 0.137 | locus YKL048C, strain ELM1, active compounds read low 0.14 | locus YKL067W, strain YNK1, active compounds read low 0.117 | locus YKL101W, strain HSL1, active compounds read low 0.118 | locus YKL193C, strain SDS22, active compounds read low 0.455 | locus YKL203C, strain TOR2, active compounds read low 0.126 | locus YLR113W, strain HOG1, active compounds read low 0.178 | locus YLR133W, strain CKI1, active compounds read low 0.118 | locus YLR403W, strain SFP1, active compounds read low 0.0142 | locus YML070W, strain DAK1, active compounds read low 0.123 | locus YMR001C, strain CDC5, active compounds read low 0.458 | locus YMR205C, strain PFK2 (second series), active compounds read low 0.132 | locus YMR277W, strain FCP1, active compounds read low 0.349 | locus YNL006W, strain LST8, active compounds read low 0.57 | locus YNL020C, strain ARK1, active compounds read low 0.123 | locus YNL161W, strain CBK1, active compounds read low 0.409 | locus YNL183C, strain NPR1, active compounds read low 0.147 | locus YNL207W, strain RIO2, active compounds read low 0.632 | locus YNL222W, strain SSU72, active compounds read low 0.487 | locus YNL307C, strain MCK1 (second series), active compounds read low 0.126 | locus YOL078W, strain AVO1, active compounds read low 0.568 | locus YOL136C, strain PFK27, active compounds read low 0.114 | locus YOR061W, strain CKA2, active compounds read low 0.127 | locus YOR119C, strain RIO1, active compounds read low 0.131 | locus YOR231W, strain MKK1, active compounds read low 0.136 | locus YOR329C, strain SCD5, active compounds read low 0.488 | locus YPL031C, strain PHO85, active compounds read low 0.124 | locus YPL153C, strain RAD53, active compounds read low 0.132 | locus YPL204W, strain HRR25, active compounds read low 0.124 | locus YPL209C, strain IPL1, active compounds read low 0.587 | locus YPL256C, strain CLN2, active compounds read low 0.181 | locus YPR025C, strain CCL1, active compounds read low 0.631 | strain NNK1, active compounds read low 0.344 | strain TSCII, active compounds read low 0.512
